The results in this text go back to PubChem BioAssay (EPA / NIEHS).

For orientation: AC50 means the concentration at which the activity in the assay is half-maximal.

Results filed as inconclusive are left out. Some structures have more than one record in an assay (separate samples or runs), and their calls can disagree. Active and inactive are the calls of the source. The calls were made as follows: active = hit-call score of the fitted dose curve at least 0.9, where 1 is the maximum; inconclusive = response in the unintended direction; inactive = score below 0.9.

Sequence of Cellular tumor antigen p53 (Homo sapiens) (P04637 whole entry, looked up): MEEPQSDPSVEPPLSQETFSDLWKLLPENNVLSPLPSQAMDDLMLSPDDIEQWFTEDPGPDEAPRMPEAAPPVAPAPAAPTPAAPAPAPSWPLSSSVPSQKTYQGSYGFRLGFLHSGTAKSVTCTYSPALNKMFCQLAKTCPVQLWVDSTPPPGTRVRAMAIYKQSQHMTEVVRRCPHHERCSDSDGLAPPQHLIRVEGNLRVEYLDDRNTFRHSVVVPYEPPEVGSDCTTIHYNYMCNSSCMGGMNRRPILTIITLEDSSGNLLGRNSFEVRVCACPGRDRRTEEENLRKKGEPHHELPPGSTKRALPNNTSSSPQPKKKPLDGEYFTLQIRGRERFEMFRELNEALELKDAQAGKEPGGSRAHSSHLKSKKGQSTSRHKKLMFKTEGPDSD

System in the first assay: not listed separately
Kind of assay: TOX21_p53_BLA_p3_viability: Viability Assessment in the Tox21 HCT-116 p53 Agonism Beta-lactamase Assay, Phase 3 (AID 2283593).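 Also: cells exposed to compound for 16 h before reading.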 Put shortly: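 Cellular ATP was quantified by CellTiter-Glo luminescence, read after 30 min at room temperature. Beforehand, HCT116 cells (4000/well) received compound 5 h post-seeding, 217-fold diluted from DMSO, then incubated 16 h at 37C.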
As for `c1ccc(C(O[C@@H]2CCCN(CCc3ccc4c(c3)OCO4)C2)c2ccccc2)cc1`, the compound was called inactive.

Regarding `CC(C)c1nnc2ccc(-c3ocnc3-c3cc(F)ccc3F)cn12`, the compound was classed as inactive.

Consider `CCCCCCCC/C=C\CCCCCCCC(=O)OC[C@@H](O)[C@H]1OC[C@H](O)[C@H]1O`, for which the compound was called inactive.

As for `C[C@]12C=CC(=O)C=C1CC[C@H]1[C@@H]3C[C@@H](O)[C@](O)(C(=O)CO)[C@@]3(C)C[C@H](O)[C@@]12F`, the compound was classed as inactive.

Take `CCCCC(CC)C(=O)OCCOCCOCCOC(=O)C(CC)CCCC` (stereo unspecified): the result was inactive.

`C=CN1CCCC1=O`: the compound was classed as inactive.

As for `CC(=O)c1ccccc1`, the compound was called inactive.

Take `OC(Cn1cncn1)(Cn1cncn1)c1ccc(F)cc1F`: the compound was classed as inactive.

On to `CCCCOC(=O)c1ccccc1`, for which the compound was classed as inactive.

In the case of `c1ccc2cc3ccccc3cc2c1`, the call was inactive.

Turning to `CCn1nc(C)c2c1C(=O)NCC(c1ccc(O)cc1)=N2`, the compound was classed as inactive.

For the compound `CCc1cccc(CC)c1N`, the compound was classed as inactive.

Regarding `CCCCCCCCCCCCCCO`, the compound was classed as inactive.

For `CCCc1ccccc1`, the compound was classed as inactive.

Consider `CCc1ccc(O)c(C(C)(C)C)c1`, for which the result was inactive.

Regarding `NNC(=O)c1ccncc1`, the compound was called inactive.

`NC(=O)NN=Cc1ccc([N+](=O)[O-])o1`: the compound was called inactive.

As to `c1ccc2ncccc2c1`, the call was inactive.

Consider `CCOC(N)=O`, for which the compound was called inactive.

With `CCCCCCCCCCCCCCCCOS(=O)(=O)O`, the result was inactive.

Take `OCCOCCOCCO`: the outcome was inactive.

For `OC(CCl)CCl`, the result was inactive.

Consider `O=C1CN(N=Cc2ccc([N+](=O)[O-])o2)C(=O)N1`, for which the result was inactive.

A further assay has as its target Cellular tumor antigen p53 (Homo sapiens) (UniProt P04637). Kind of assay: TOX21_p53_BLA_p3_ratio: Tox21 HCT-116 p53 Agonism Beta-lactamase Assay, Ratio, Phase 3 (AID 2283596). The essentials:
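Cells were seeded at 4000/well, rested 5 h at 37C, then dosed with DMSO compound solutions (217-fold dilution) for 16 h. CCF4-AM substrate was loaded for 2 h at room temperature, and the 460/530 nm emission ratio was fitted for gain of signal versus DMSO.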
As for `CCCCN1C(=O)[C@@H]([C@H](O)C2CCCCC2)NC(=O)C12CCN(Cc1ccc(Oc3ccc(C(=O)O)cc3)cc1)CC2`, the AC50 is 48.8 µM (active).

Regarding `c1ccc(C(O[C@@H]2CCCN(CCc3ccc4c(c3)OCO4)C2)c2ccccc2)cc1`, the result was inactive.

In the case of `Cn1c(=O)c2[nH]cnc2n(C)c1=O`, the result was inactive.

On to `O=C(O)c1cccc(C[C@@H]2COc3ccc(OCc4nc5cc(F)ccc5s4)cc3[C@@H]2O)c1`, for which the outcome was inactive.

Take `CCCCCCCC/C=C\CCCCCCCC(=O)OC[C@@H](O)[C@H]1OC[C@H](O)[C@H]1O`: the result was inactive.

For `O=S1(=O)CCCO1`, the result was inactive.

For `C[C@]12C=CC(=O)C=C1CC[C@H]1[C@@H]3C[C@@H](O)[C@](O)(C(=O)CO)[C@@]3(C)C[C@H](O)[C@@]12F`, the outcome was inactive.

Regarding `CCCCC(CC)C(=O)OCCOCCOCCOC(=O)C(CC)CCCC` (stereo unspecified), the result was inactive.

For the compound `C=CN1CCCC1=O`, the result was inactive.

Regarding `CC(=O)c1ccccc1`, the outcome was inactive.

In the case of `OC(Cn1cncn1)(Cn1cncn1)c1ccc(F)cc1F`, the outcome was inactive.

Turning to `CCCCOC(=O)c1ccccc1`, the outcome was inactive.

Consider `c1ccc2cc3ccccc3cc2c1`, for which the outcome was inactive.

`CCCCCCCCN(C)C`: the outcome was inactive.

`CCn1nc(C)c2c1C(=O)NCC(c1ccc(O)cc1)=N2`: the result was inactive.

In the case of `CCc1cccc(CC)c1N`, the result was inactive.

Take `CCCCCCCCCCCCCCO`: the result was inactive.

For the compound `CCc1ccc(O)c(C(C)(C)C)c1`, the result was inactive.

As for `O=C(O)c1ccc2c(c1)nc(C(=O)NC1CCN(C3CC3)CC1)n2Cc1cc(-c2ccc(Cl)s2)on1`, the outcome was inactive.

Regarding `CCCCCCCCCC`, the result was inactive.

With `NC(=O)NN=Cc1ccc([N+](=O)[O-])o1`, the result was inactive.

`c1ccc2ncccc2c1`: the result was inactive.

Regarding `CCOC(N)=O`, the AC50 is 88.1 µM (active) and the result was inactive.

Turning to `CCCCCCCCCCCCCCCCOS(=O)(=O)O`, the result was inactive.

As for `OCCOCCOCCO`, the outcome was inactive.

For the compound `OC(CCl)CCl`, the outcome was inactive.

On to `O=C1CN(N=Cc2ccc([N+](=O)[O-])o2)C(=O)N1`, for which the outcome was inactive.

System in the next assay: not listed separately
Nature of the assay: TOX21_p53_BLA_p4_viability: Viability Assessment in the Tox21 HCT-116 p53 Agonism Beta-lactamase Assay, Phase 4 (AID 2283597).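 Also: hits lower the luminescence signal meaning cytotoxicity.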 The essentials: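 ATP content by CellTiter-Glo luminescence, 30 min RT, read after the beta-lactamase ratio step. Cells: HCT116, 4000/well, compound added after 5 h, exposure 16 h at 37C. Signal loss = reduced viability.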
For the compound `CCCCN1C(=O)[C@@H]([C@H](O)C2CCCCC2)NC(=O)C12CCN(Cc1ccc(Oc3ccc(C(=O)O)cc3)cc1)CC2`, the compound was classed as inactive.

Turning to `c1ccc(C(O[C@@H]2CCCN(CCc3ccc4c(c3)OCO4)C2)c2ccccc2)cc1`, the outcome was inactive.

Regarding `Cn1c(=O)c2[nH]cnc2n(C)c1=O`, the call was inactive.

As to `CC(C)c1nnc2ccc(-c3ocnc3-c3cc(F)ccc3F)cn12`, the call was inactive.

In the case of `O=C(O)c1cccc(C[C@@H]2COc3ccc(OCc4nc5cc(F)ccc5s4)cc3[C@@H]2O)c1`, the result was inactive.

For `O=S1(=O)CCCO1`, the outcome was inactive.

In the case of `C[C@]12C=CC(=O)C=C1CC[C@H]1[C@@H]3C[C@@H](O)[C@](O)(C(=O)CO)[C@@]3(C)C[C@H](O)[C@@]12F`, the result was inactive.

Consider `CCCCC(CC)C(=O)OCCOCCOCCOC(=O)C(CC)CCCC` (stereo unspecified), for which the call was inactive.

In the case of `C=CN1CCCC1=O`, the compound was classed as inactive.

Take `CC(=O)c1ccccc1`: the outcome was inactive.

Take `OC(Cn1cncn1)(Cn1cncn1)c1ccc(F)cc1F`: the result was inactive.

As to `c1ccc2cc3ccccc3cc2c1`, the call was inactive.

In the case of `CCCCCCCCN(C)C`, the result was inactive.

`CCCCCCCCCCCCCCO`: the call was inactive.

As for `CCc1ccc(O)c(C(C)(C)C)c1`, the AC50 is 79.1 µM (active).

In the case of `NNC(=O)c1ccncc1`, the result was inactive.

As for `CCCCCCCCCC`, the compound was called inactive.

With `NC(=O)NN=Cc1ccc([N+](=O)[O-])o1`, the call was inactive.

For the compound `CC1(C)C(=O)N(Cl)C(=O)N1Cl`, the compound was classed as inactive.

Take `c1ccc2ncccc2c1`: the compound was called inactive.

For `CCOC(N)=O`, the call was inactive.

On to `CCCCCCCCCCCCCCCCOS(=O)(=O)O`, for which the AC50 is 36.5 µM (active).

With `OCCOCCOCCO`, the outcome was inactive.

As for `OC(CCl)CCl`, the outcome was inactive.

Turning to `O=C1CN(N=Cc2ccc([N+](=O)[O-])o2)C(=O)N1`, the compound was called inactive.
